This is a sample that favours compounds with a hit; in the whole collection about 8.2% have one here.
SW480 rereplic – DNA re-replication induction in SW480 cells; SW480 DNA re-replication, Hoechst DNA content imaging, 48 h; Potency, µM (doses to about 46.1 µM), for inactives: top-dose re-replication activation, usual class: activators; 1.8% of 340,000 active; AID 624297; note: % of control where 0% means no effect; nearly all actives have a fitted effect of over 55% in size
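Quantitative HTS format with DMSO vehicle controls; 48 hr drug incubation at 37 C, then 40 min Hoechst staining and scanning imager measurement at 405 nm excitation.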
KB-3-1 tox – kills parental KB-3-1 adenocarcinoma cells | KB-3-1 viability, CellTiter-Glo ATP luminescence, 72 h | 1.4% of 400,000 active | Potency, µM (series often up to 46.1 µM), most hits filed as cytotoxic | AID 1347075; note: % is set by controls: 0 for no effect and ±100 for the full control effect; nearly all actives have a fitted effect of over 60% in size
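Using CellTiter-Glo luminescence, growth of non-resistant KB-3-1 adenocarcinoma cells is assessed 72 h after pin-tool compound addition at 37 °C. Normalized responses across the concentration series yield fitted curves.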
ELG1 repair inh – blocks ELG1-dependent DNA repair in HEK293T cells | HEK293T ELG1-luciferase reporter, luminescence, 16 h; DNA damage induced by 5-fluorouridine | Potency, µM (doses to about 46.1 µM), without a hit: top-dose activity change, negative = inhibition, actives largely listed as inhibitors | 2.3% of 330,000 active | AID 504467; note: % is set by controls: 0 for no effect and ±100 for the full control effect; nearly all actives have a fitted effect of over 55% in size
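HEK293T cells expressing luciferase-tagged ELG1 (2,000/well) received 5-Fluorouridine plus compound or DMSO for 16 hr at 37 °C. Luciferase was read by ONE-Glo luminescence after 30 min at room temperature.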
KB-V1 MDR tox – kills drug-selected multidrug resistant KB-V1 cells | KB-V1 MDR cells viability, CellTiter-Glo, 72 h | Potency, µM (top dose mostly 46.1 µM), hits mostly cytotoxic | 3.4% of 400,000 active | AID 1347076; note: % is set by controls: 0 for no effect and ±100 for the full control effect; nearly all actives have a fitted effect of over 60% in size
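qHTS viability screen in drug-selected KB-V1 MDR cells: 72 h compound treatment at 37 degrees C, ATP luminescence end point.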
MCF10A rerep – induces DNA re-replication in MCF 10a normal breast cells; MCF 10A DNA re-replication, Hoechst nuclear intensity, 48 h; Potency, µM (doses to about 46.1 µM), without a hit: top-dose activity, positive = re-replication, most hits filed as activators; 2.9% of 350,000 active; note: % of control where 0% means no effect; nearly all actives have a fitted effect of over 50% in size
* = called active by the depositor; i = inactive; u = inconclusive; x = not tested or not shown; ! = not active in a repeat; [ ] = dose if it differs, or a comment. Calls come from the whole dose curve; as a rule, active = well fitted curve in the direction sought with a large enough effect; inconclusive = small, poorly fitted or top-dose-only effect, or another doubt; inactive = no such curve, though single readings can be large; an effect the other way counts as inactive or inconclusive. Potency is the fitted concentration of half-maximal effect.

SMILES	SW480 rereplic	KB-3-1 tox	ELG1 repair inh	KB-V1 MDR tox	MCF10A rerep
C=CCN1C(=O)NC(=O)/C(=C/C=C/c2ccccc2)C1=O	u	i	u	i	u
Oc1ccc2c3c1O[C@H]1[C@@H](O)CC[C@@]4(O)C(C2)N(CC2CCC2)CCC314 (some centres undefined)	0%	x	x	x	1%
CN1C2CCC1CC(OC(=O)c1ccc(Cl)cc1)C2 (centres undefined)	-6%	i	-11%	i	12%
COCCNC(=O)c1c(N)n(Cc2ccco2)c2nc3ccccc3nc12	-1%	i	13µM*	i	-7%
OCCO	-48%	i	15%	i	-6%
Cc1c(Cl)cccc1NC(=O)CN1C(=O)C(C)N=C(c2ccccc2)c2ccccc21 (centres undefined)	x	i	x	i	x
CN1C[C@H](C(=O)N[C@]2(C)O[C@@]3(O)[C@@H]4CCCN4C(=O)[C@H](Cc4ccccc4)N3C2=O)C=C2c3cccc4[nH]cc(c34)C[C@H]21	15%	x	x	x	-9%
CC(C)CC(CN)CC(=O)O (centres undefined)	3%	x	x	x	5%
F/C(COc1ccc2c(c1)[nH]c1ccccc12)=C1/CN2CCC1CC2	10%	x	x	x	22%
CCOC(=O)C1(CCc2ccccc2)CCN(C2CCSCC2)CC1	u	i	6%	u	8%
C[C@H](CO)N1C[C@H](C)[C@@H](CN(C)C(=O)Nc2ccccc2)Oc2c(NS(=O)(=O)c3ccc(F)cc3)cccc2C1=O	1%	i	u	i	-4%
OC[C@H]1O[C@@H](n2cnc3cc(Cl)c(Cl)cc32)[C@H](O)[C@@H]1O	-10%	u	8.9µM*	i	u
CC(C)c1ccc(N2C(=O)NC(=O)/C(=C/C=C/c3ccco3)C2=O)cc1	u	15µM*	u	u	6.5µM*
COC(=O)C1=C(c2ccc(-c3ccccc3)c(F)c2)C[C@@H]2CC[C@H]1N2C(=O)N1CCCC1	-2%	18µM*	-16%	u	16%
COC(=O)C12CCc3c(ccc4cc(OC)ccc34)C1=CC(=O)C2 (centres undefined)	14%	u	x	21µM*	5%
Cc1ccccc1-c1nn2c(=O)cc(CN3CCN(C(=O)COc4ccccc4Cl)CC3)nc2s1	x	i	x	i	x
CN1C[C@H](C(=O)N[C@]2(C)O[C@@]3(O)C4CCCN4C(=O)[C@H](Cc4ccccc4)N3C2=O)C[C@@H]2c3cccc4[nH]cc(c34)C[C@H]21 (some centres undefined)	1%[4.21 µM]	x	x	x	4%
COc1cc2c(c(OC)c1OC)-c1ccc(OC)c(=O)cc1C(NC(C)=O)CC2 (centres undefined)	u	0.0073µM*	u	i	u
CC(c1nc2ccccc2c(=O)[nH]1)N(C)CCOc1ccc(Cl)cc1 (centres undefined)	-2%	i	u	u	13%
O=C(N/N=C/c1ccc(C(F)(F)F)cc1)c1ccncc1	-2%	i	8%	i	u
CCCCCl	-1%	x	x	x	-3%
Cc1ccc(C[n+]2c(-c3ccc(C)cc3)cc(-c3ccc(C)cc3)cc2-c2ccc(C)cc2)cc1	u	5.8µM*	u	u	23µM*
c1ccc(-c2[nH]c(-c3ccccc3)[n+](CC3CO3)c2-c2ccccc2)cc1 (centres undefined)	x	u	23µM*	u	13µM*
Oc1cc(Cl)cc(Cl)c1Cl	-39%	i	3%	i	u
Nc1c(C(=O)NCc2ccco2)c2nc3ccccc3nc2n1CCN1CCCCC1	-2%	i	u	i	-4%
SMILES	SW480 rereplic	KB-3-1 tox	ELG1 repair inh	KB-V1 MDR tox	MCF10A rerep
CC(O)(CS(=O)(=O)c1ccccc1)C(=O)Nc1cccc(C(F)(F)F)c1 (centres undefined)	4%	i	7%	21µM*	-7%
CCOC(=O)C1(CCCc2ccccc2)CCN(C2CCCC2)CC1	16µM*	u	-8%	i	u
Nc1c(C(=O)NCC2CCCO2)c2nc3ccccc3nc2n1Cc1ccco1 (centres undefined)	13µM*	i	23µM*	i	2.6µM*
CCN(CC)c1ccc(N=Cc2c(O)n(Cc3ccco3)c(=O)[nH]c2=O)cc1	70%	i	-2%	i	26µM*
COc1cc(C2c3cc4c(cc3CC3COC(=O)C32)OCO4)cc(OC)c1OC (centres undefined)	u	0.92µM*	8%	0.58µM*	6.5µM*
CN1CCc2nc3sc(C#N)c(N)c3c(-c3cccs3)c2C1	4%	i	-16%	i	3%
CC1=CC2OC3CC4OC(=O)C=CC=CC(=O)OCCC(C)C(O)C(=O)OCC2(CC1)C4(C)C31CO1 (centres undefined)	u	0.037µM*	x	0.1µM*	12%
N#CC1=C(N)Oc2c(c(=O)sc3ccccc23)C1c1ccncc1 (centres undefined)	13µM*	u	-7%	i	21µM*
CC(=O)c1ccc(NC(=O)c2sc3nc4c(cc3c2N)N2CCC4CC2)cc1	x	u	x	23µM*	x
CC(C)(O)/C=C/C(=O)[C@](C)(O)C1[C@H](O)C[C@@]2(C)C3CC=C4C(C[C@H](O)[C@@H](O)C4(C)C)[C@]3(C)C(=O)C[C@]12C (some centres undefined)	u	u	u	i	1.3µM*
CN1[C@@H]2CC[C@H]1CC(OC1c3ccccc3CCc3ccccc31)C2 (some centres undefined)	3.2µM*!	i	-20%	u	-2%
NCCc1ccc(OCc2ccccc2)c(OCc2ccccc2)c1	u	u	-19%	23µM*	u
Cc1nc2ccc(Nc3nc4cc(S(=O)(=O)N5CCOCC5)ccc4o3)cc2s1	18µM*	i	-1%	i	u
Fc1ccccc1-c1n[nH]c(=S)n1Cc1ccccc1	u	i	-9%	i	-9%
CN(Cc1cccc(-c2ccncc2)c1)C(=O)Oc1ccccc1Cl	x	15µM*	x	i	x
C[C@H]1CN(C2CCC(C#N)(c3ccc(F)cc3)CC2)CC[C@@]1(C(=O)O)c1ccccc1 (some centres undefined)	-11%[20.6 µM]	x	x	x	-1%[20.6 µM]
Clc1ccc2c(c1)C(c1ccccc1)=NCc1nncn1-2	-4%	x	x	x	2%
C=C1C(=O)O[C@@H]2C[C@@H](C)[C@H]3C=CC(=O)[C@]3(O)C[C@@H]12	u	i	13%	i	u
CCC(CC)N1CCN(Cc2nc3ccccc3c(=O)n2-c2ccc(F)cc2)CC1	-23%	i	-16%	u	0.58µM*
O=C(O)c1[nH]c(=O)[nH]c(=O)c1F	-6%	7.3µM*	8%	i	-5%
C[C@H]1CCC[C@H](O)CCCCCc2cc(O)cc(O)c2C(=O)O1	u	u	7.3µM*	u	u
Cc1oc(-c2cccs2)nc1CSCC(=O)N1CCC2(CC1)OCCO2	-9%	i	21%	10µM*	-8%
CCOC(=O)c1ccccc1C(=O)OCC	-54%	i	x	i	12%
